{"source": "PubChem BioAssay (NCATS)", "note": "Results filed as inconclusive are left out. A call without a number means that no potency is given here. Values without a mark were called inactive. Activity calls are given as the source filed them. Calls come from the whole dose curve; as a rule, active = well fitted inhibition curve with a large enough effect; inconclusive = small, poorly fitted or top-dose-only effect; inactive = no such curve, though single readings can be large or run the other way. Throughout, for outcome: nearly all actives have a fitted effect of over 40% in size. Throughout, for potency: potency is the fitted concentration of half-maximal effect.", "data": [{"assay": "BET inhibitor-based combinations targeting novel dependencies in MECOM-rearranged (r) AML: SET-2 cell line (AID 2202231); note: nearly all actives have a fitted effect of over 35% in size", "conditions": "SET-2 AML cells viability, CellTiter-Glo luminescence, 48 h; viability: stronger effect = lower value, concentration not given here", "outline": "(§1)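 Readout: CellTiter-Glo luminescence. Exposure: 48 h, 11 concentrations, 500 cells/well. Metric: AUC and within-line Z-AUC after DMSO/empty-well normalization.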", "units": {"viability": "%"}, "values": [{"smiles": "Clc1ccc(C(c2ccccc2Cl)C(Cl)Cl)cc1", "note": "(configuration not stated)", "viability": 70.3}, {"smiles": "O=C(O)C1CCCN(CCC=C(c2ccccc2)c2ccccc2)C1", "note": "(configuration not stated)", "viability": 117}, {"smiles": "COc1cc(SC)ccc1C(=O)N1CCC(Cc2ccccc2)CC1", "viability": 97}, {"smiles": "CC(C)NCC(O)c1ccc(O)c(O)c1", "note": "(configuration not stated)", "viability": 106}, {"smiles": "CCN1/C(=C/C(C)=O)Sc2ccc(OC)cc21", "viability": 93.6}, {"smiles": "COc1ccccc1OCC(O)CN1CCN(CC(=O)Nc2c(C)cccc2C)CC1", "note": "(configuration not stated)", "viability": 110}, {"smiles": "CNC[C@H](O)c1cccc(O)c1", "viability": 112}]}, {"assay": "BET inhibitor-based combinations targeting novel dependencies in MECOM-rearranged (r) AML: OCI-AML3 cell line (AID 2202232)", "conditions": "CellTiter-Glo luminescence, 48 h; Potency: OCI-AML3 viability; series mostly up to 46 µM", "outline": "as §1", "values": [{"smiles": "Clc1ccc(C(c2ccccc2Cl)C(Cl)Cl)cc1", "note": "(configuration not stated)", "Potency": "inactive"}, {"smiles": "O=C(O)C1CCCN(CCC=C(c2ccccc2)c2ccccc2)C1", "note": "(configuration not stated)", "Potency": "inactive"}, {"smiles": "O=C1c2c(O)cc(O)cc2OC(c2ccc(O)c(O)c2)C1O", "note": "(configuration not stated)", "Potency": "23.5 µM (active)"}, {"smiles": "COc1cc(SC)ccc1C(=O)N1CCC(Cc2ccccc2)CC1", "Potency": "inactive"}, {"smiles": "CC(C)NCC(O)c1ccc(O)c(O)c1", "note": "(configuration not stated)", "Potency": "inactive"}, {"smiles": "COc1ccc(Cc2nccc3cc(OC)c(OC)cc23)cc1OC", "Potency": "8.33 µM (active)"}, {"smiles": "CNC[C@H](O)c1cccc(O)c1", "Potency": "inactive"}, {"smiles": "Oc1cc(O)cc(/C=C/c2ccc(O)c(O)c2)c1", "Potency": "10.5 µM (active)"}]}, {"assay": "BET inhibitor-based combinations targeting novel dependencies in MECOM-rearranged (r) AML: MV-4-11 cell line (AID 2202233)", "conditions": "MV-4-11 AML viability, CellTiter-Glo luminescence, 48 h; series mostly up to 46 µM", "outline": "(§2)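 Seeding density was 500 cells/well, and drug exposure lasted 48 hr under standard culture conditions. Read-out used CellTiter-Glo reagent with a 15 min room-temperature incubation before luminescence measurement; AUC and Z-AUC summarize the normalized responses.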", "values": [{"smiles": "COc1cc(SC)ccc1C(=O)N1CCC(Cc2ccccc2)CC1", "Potency": "20.9 µM (active)"}, {"smiles": "CC(C)NCC(O)c1ccc(O)c(O)c1", "note": "(configuration not stated)", "Potency": "inactive"}, {"smiles": "COc1ccc(Cc2nccc3cc(OC)c(OC)cc23)cc1OC", "Potency": "18.6 µM (active)"}, {"smiles": "Oc1cc(O)cc(/C=C/c2ccc(O)c(O)c2)c1", "Potency": "10.5 µM (active)"}]}, {"assay": "BET inhibitor-based combinations targeting novel dependencies in MECOM-rearranged (r) AML: HNT-34 cell line (AID 2202234)", "conditions": "HNT-34 AML viability, CellTiter-Glo luminescence, 48 h; series mostly up to 46 µM", "outline": "as §2", "values": [{"smiles": "O=C(O)C1CCCN(CCC=C(c2ccccc2)c2ccccc2)C1", "note": "(configuration not stated)", "Potency": "inactive"}, {"smiles": "CC(C)NCC(O)c1ccc(O)c(O)c1", "note": "(configuration not stated)", "Potency": "inactive"}, {"smiles": "COc1ccc(Cc2nccc3cc(OC)c(OC)cc23)cc1OC", "Potency": "5.9 µM (active)"}, {"smiles": "COc1ccccc1OCC(O)CN1CCN(CC(=O)Nc2c(C)cccc2C)CC1", "note": "(configuration not stated)", "Potency": "inactive"}, {"smiles": "CNC[C@H](O)c1cccc(O)c1", "Potency": "inactive"}]}, {"assay": "BET inhibitor-based combinations targeting novel dependencies in MECOM-rearranged (r) AML: UCSD-AML1 cell line (AID 2202235)", "conditions": "UCSD-AML1 AML cells viability, CellTiter-Glo, 48 h; series mostly up to 46 µM", "outline": "as §2", "values": [{"smiles": "Clc1ccc(C(c2ccccc2Cl)C(Cl)Cl)cc1", "note": "(configuration not stated)", "Potency": "inactive"}, {"smiles": "O=C(O)C1CCCN(CCC=C(c2ccccc2)c2ccccc2)C1", "note": "(configuration not stated)", "Potency": "inactive"}, {"smiles": "O=C1c2c(O)cc(O)cc2OC(c2ccc(O)c(O)c2)C1O", "note": "(configuration not stated)", "outcome": "inactive"}, {"smiles": "COc1cc(SC)ccc1C(=O)N1CCC(Cc2ccccc2)CC1", "Potency": "inactive"}, {"smiles": "CC(C)NCC(O)c1ccc(O)c(O)c1", "note": "(configuration not stated)", "Potency": "inactive"}, {"smiles": "COc1ccc(Cc2nccc3cc(OC)c(OC)cc23)cc1OC", "Potency": "8.33 µM (active)"}, {"smiles": "CNC[C@H](O)c1cccc(O)c1", "Potency": "inactive"}, {"smiles": "Oc1cc(O)cc(/C=C/c2ccc(O)c(O)c2)c1", "Potency": "18.6 µM (active)"}]}]}
